KLF5 inhibitor – kruppel-like factor 5 inhibition; DLD-1 KLF5 promoter-luciferase reporter, luminescence; inhibition, % at 5 µM; hit rate 0.23% among 290,000; AID 1700;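 active means inhibition above a per-plate limit of that plate's mean compound inhibition plus 3 SD, cut at about 60% in these data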;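 further: 0% = DMSO wells and 100% = LY294002 at 200 µM; higher means less KLF5 promoter-driven luciferase light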
BaF3 parental – counter-screen for JAK2V617F inhibitors: parental Ba/F3 viability inhibitors; CellTiter-Glo ATP luminescence; inhibition, % at 5.6 µM; hit rate 1.1% among 220,000;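 active means inhibition above a per-campaign cutoff, the mean inhibition of all tested compounds plus 3 SD, cut at about 27% in these data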;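 further: 0% = DMSO wells and 100% = JAK Inhibitor I control wells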
Ba/F3 V617F tox – loss of viability in JAK2V617F-driven Ba/F3 cells | Ba/F3 EpoR-JAK2V617F viability, ATP luminescence | inhibition, % at 5.6 µM | hit rate 1.1% among 220,000 | AID 1446;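 active means inhibition above the campaign mean plus 3 SD over all tested compounds, cut at about 24% in these data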;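 further: cytokine-independent growth of Ba/F3 cells driven by EpoR plus mutant JAK2; 0% = DMSO-treated cells and 100% = JAK inhibitor I control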
GPR7 antag – human neuropeptides B/W receptor 1 antagonism; GPR7-expressing cells, fluorescence antagonist assay; hit rate 1.1% among 290,000; P48145; inhibition, % at 4.4 µM; in the data active means inhibition above about 16%, passing the limit was not always enough;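 further: cells stimulated with the agonist NPW; 0% = agonist with vehicle and 100% = vehicle without agonist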
Target sequence (P48145 whole entry, looked up): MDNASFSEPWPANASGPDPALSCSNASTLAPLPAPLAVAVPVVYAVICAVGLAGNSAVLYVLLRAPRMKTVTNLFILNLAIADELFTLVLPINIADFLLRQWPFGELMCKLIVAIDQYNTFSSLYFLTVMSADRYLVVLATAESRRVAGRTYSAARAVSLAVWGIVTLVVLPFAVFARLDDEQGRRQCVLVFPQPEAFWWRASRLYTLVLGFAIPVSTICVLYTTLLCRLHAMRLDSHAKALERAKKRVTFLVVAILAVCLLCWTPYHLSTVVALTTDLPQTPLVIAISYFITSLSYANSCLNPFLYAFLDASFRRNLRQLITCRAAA
IEC-6 cytotox – counter-screen for KLF5 inhibitors: cytotoxicity in IEC-6 cells; IEC-6 cytotoxicity, luminescence viability; inhibition, % at 5 µM; hit rate 0.78% among 290,000; AID 1825;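 further: 0% = plate median of test compound wells and 100% = cytotoxic reference compound wells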
DNA FID counter – counter-screen for HCV NS3 helicase inhibitors: DNA intercalator displacement | DNA fluorescent intercalator displacement, fluorescence | inhibition, % at 7.9 µM | hit rate 0.17% among 290,000; in the data active means inhibition above about 37%;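 further: 0% = vehicle and 100% = reference compound; higher means more ethidium bromide displaced from hairpin DNA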
GPR7 antag conf – confirmation of human GPR7 antagonists. shares compounds with GPR7 antag. GPR7-expressing cells, calcium fluorescence antagonist mode. inhibition, % at 4.4 µM. hit rate 52% among 2,400. AID 1952; in the data active means inhibition above about 24%;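 further: stimulated with the GPR7 agonist NPW; 0% = agonist plus vehicle and 100% = vehicle alone without agonist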
MCHR1 antagonist – MCHR1 (human) antagonism in GPR7 counter-screen; shares compounds with GPR7 antag; MCHR1-expressing cells, fluorescence antagonist assay; inhibition, % at 4.4 µM; hit rate 62% among 2,400; AID 2148;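 further: 0% = vehicle with agonist and 100% = vehicle without agonist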
* hit, by the source's call; nt = no result shown. An excerpt weighted towards active compounds, which were near 2.6% of everything screened. Unless noted, no stated cut-off is given here; in the data, active means inhibition above about 22%; inactive means the rest.

SMILES	KLF5 inhibitor	BaF3 parental	Ba/F3 V617F tox	GPR7 antag	IEC-6 cytotox	DNA FID counter	GPR7 antag conf	MCHR1 antagonist
Cn1cc(S(=O)(=O)N2CCOCC2)cc1C(=O)NCc1ccc(Cl)cc1	1.4	nt	nt	-2.0	-8.2	-16.6	nt	nt
O=C(Nc1c[nH]c(=O)[nH]c1=O)c1cc([N+](=O)[O-])cc([N+](=O)[O-])c1	-21.2	nt	nt	-0.8	-11.2	0.4	nt	nt
O=C(CCCn1c(=O)oc2ccccc21)NC1CCCCCC1	-30.3	3.6	1.5	21.0*	0.8	-9.0	-9.8	-4.1
CCc1nnc(NC(=O)C=C(C)C)s1	-71.5	3.6	-5.1	-14.7	-3.6	-1.2	nt	nt
O=C(CCC(=O)N1CCOCC1)NCCc1ccc(Cl)cc1Cl	-31.1	nt	nt	-17.0	-8.2	-11.7	nt	nt
COCc1cc(N2CCOCC2)nc(SCc2ccc(Cl)cc2)n1	-18.8	-1.4	-0.5	-6.1	-0.4	-26.6	nt	nt
O=C(NC1CCCC1)C(c1ccsc1)N(Cc1ccco1)C(=O)Cc1cccs1 (configuration not stated)	-3.0	7.0	4.5	43.9*	3.7	-35.4	43.1*	30.9*
COc1ccc(C(CNC(=O)c2ccc(S(=O)(=O)Nc3ccc(F)cc3)cc2)N(C)C)cc1 (configuration not stated)	-35.6	nt	nt	54.3*	12.6	9.8	50.8*	49.0*
O=C(CCn1cnc(-c2ccccc2)c1-c1ccccc1)N/N=C/c1ccc(O)cc1	-7.1	5.1	1.8	6.5	2.1	-10.0	nt	nt
O=C1c2cccc3c([N+](=O)[O-])ccc(c23)C(=O)N1CCc1ccccn1	3.1	-0.6	-0.6	-21.5	0.6	-0.3	nt	nt
O=[N+]([O-])c1cc(CN2CCCC2)c2cccnc2c1O	-28.9	4.8	-1.7	0.7	-8.6	-7.3	nt	nt
CCc1ccc(CSc2nccn2-c2ccccc2)cc1	-11.9	0.5	-2.8	26.9*	-4.0	-17.5	-8.6	40.5*
NC(=O)COc1ccc(NS(=O)(=O)Cc2ccccc2)cc1	-27.8	nt	nt	-8.9	-4.9	-2.4	nt	nt
COc1ccc(Nc2nc(N3CCOCC3)nc(N3CCOCC3)n2)cc1	-28.6	nt	nt	-17.2	-1.3	-28.9	nt	nt
Cc1onc(-c2ccccc2)c1CNC(=O)Nc1ccc(C(F)(F)F)cc1	21.3	-3.7	-1.0	24.3*	-2.7	2.3	27.9*	51.5*
O=S(=O)(NC1CCCC1)c1ccc(S(=O)(=O)NC2CCCC2)cc1	-1.0	3.2	-1.9	43.4*	0.5	-12.1	51.1*	33.2*
COC(=O)C1=C(N)Oc2cc(N(C)C)ccc2C1c1ccccc1OC (configuration not stated)	-6.3	4.9	-3.8	25.0*	3.0	-11.1	8.6	33.1*
COc1ccccc1-c1nnc(SCC(=O)NCc2cccs2)n1N	-11.6	7.8	3.0	1.3	0.6	1.6	nt	nt
CN1CCC(N(C)CC(=O)Nc2cccc(Oc3ccccc3)c2)CC1	-9.2	9.0	6.2	27.5*	6.7	25.6	2.9	6.7
O=C(C1CCCN(Cc2nc(-c3ccc(Cl)cc3)no2)C1)N1CCOCC1 (configuration not stated)	-19.2	8.1	-0.5	-9.7	0.0	-23.0	nt	nt
COCCCNCC(=O)c1c(N)n(Cc2ccccc2)c(=O)n(C)c1=O	-3.0	4.8	-3.1	-15.6	2.7	4.4	nt	nt
NC(=S)N/N=C/c1c(O)ccc2ccccc12	-3.6	0.0	-1.2	23.3*	-0.4	3.6	1.0	-0.6
COc1ccc(S(=O)(=O)N(CC(=O)NCc2ccco2)c2ccccc2)cc1OC	9.2	3.8	-3.0	-10.1	1.9	-15.5	nt	nt
CCN(CC)C(=O)CSc1nc2c(sc(=S)n2Cc2ccco2)c(=O)n1-c1ccccc1	-6.8	-2.3	-4.3	24.2	-4.2	-23.6	nt	nt
CC(=O)Nc1ccc(C(=O)NC2CCSc3ccccc32)cc1 (configuration not stated)	-29.8	nt	nt	-7.3	-0.5	-3.1	nt	nt
SMILES	KLF5 inhibitor	BaF3 parental	Ba/F3 V617F tox	GPR7 antag	IEC-6 cytotox	DNA FID counter	GPR7 antag conf	MCHR1 antagonist
Cc1cccc(C)c1NC(=O)CNC(=O)C(NC(=O)c1ccc(C(C)(C)C)cc1)C(C)C (configuration not stated)	-45.1	6.0	-1.0	-15.6	-1.3	-4.6	nt	nt
CCOc1ccc(C2CC(c3ccccc3C)n3ncnc3N2)cc1 (configuration not stated)	-26.2	4.0	-1.6	36.7*	4.2	-18.4	21.7	23.7*
O=[N+]([O-])c1ccc(NCCNS(=O)(=O)c2ccccc2)cc1	5.0	3.7	-2.7	25.0*	1.3	7.4	27.5*	32.3*
O=P(c1ccccc1)(c1ccccc1)C1CCCO1 (configuration not stated)	-23.9	0.6	-1.8	42.5*	-8.5	-6.5	-5.0	-11.3
Cn1nnnc1SCC(=O)Nc1ccc(Oc2ccccc2)cc1	-0.5	1.8	0.8	21.6*	5.3	-9.1	13.9	18.1
CN=c1scc(-c2ccc(F)cc2)n1/N=C/c1ccc(O)c(O)c1	-51.6	36.1*	97.8*	23.1*	11.5	-22.3	33.1*	12.7
CC(O)CN(C)CC/C=C1/c2ccccc2CSc2ccccc21 (configuration not stated)	-1.8	-2.5	-3.9	22.1*	2.3	18.9	17.3	17.5
CC(NC(=O)Nc1ccc2c(c1)OCO2)C1CCCO1 (configuration not stated)	-54.9	6.0	-0.6	98.8*	-1.1	-1.2	-4.5	18.4
CS(=O)(=O)CC(=O)Nc1ccc2nc3n(c(=O)c2c1)CCCCC3	-1.2	-3.9	0.0	-7.1	2.7	3.8	nt	nt
COc1ccc(S(=O)(=O)N2c3ccccc3OCC2c2ccccc2)cc1 (configuration not stated)	16.7	2.8	-0.9	-10.0	0.6	-0.6	nt	nt
CS(=O)(=O)Nc1ccc(S(=O)(=O)NC2CCCCC2)cc1	-0.4	-0.7	-1.7	-10.9	-7.0	-1.9	nt	nt
O=C(CN1CCN(S(=O)(=O)c2ccc(Cl)cc2)CC1)Nc1ccc(F)cc1F	-13.0	5.1	3.0	24.2*	3.0	-30.7	33.9*	21.8*
CCCc1nc2c(sc3nc4c(cc32)COC(C)(C)C4)c(=O)n1Cc1ccco1	-21.8	6.8	1.1	-19.3	-1.6	-12.9	nt	nt
COc1ccccc1CNC(=O)c1n[nH]c2ccccc12	-42.5	-4.3	-6.7	30.3*	-2.6	-6.5	22.6	20.2
CC(=O)Nc1ccc(S(=O)(=O)Nc2cccc3cccnc23)cc1	3.6	nt	nt	2.9	-3.1	-11.3	nt	nt
Cc1cc(C)n(CCC(=O)N2CCCC(Nc3ccc(F)cc3)C2)n1 (configuration not stated)	-40.4	nt	nt	-4.7	-5.9	-15.6	nt	nt
Cc1ccc(-c2nc(NCCCO)c3ccccc3n2)cc1	2.4	nt	nt	8.9	4.3	14.2	nt	nt
Cc1ccc(-c2noc(CCC(=O)NC3CC3)n2)cc1	-44.0	nt	nt	5.6	0.6	-11.4	nt	nt

From PubChem BioAssay
